{"source": "paper PMC7862700", "about": "“An all-to-all approach to the identification of sequence-specific readers for epigenetic DNA modifications on cytosine”", "assay_in_all_cases": "DAPPL (digital affinity profiling via proximity ligation, sequencing); 10 mM Tris-HCl pH 7.5, 50 mM NaCl, 1 mM DTT, 4% glycerol, room temperature, 30 min; GST-TFs on glutathione beads, 16-mer random dsDNA library, 0.1% formaldehyde crosslink after washing; high values mean tight binding", "conditions_in_all_cases": "protein: recombinant; tags: N-terminal GST; dsDNA, one strand shown", "key": {"[1]": {"target": "T1, ELK4 (Homo sapiens, UniProt P28324-2 1-405)", "T1 sequence": "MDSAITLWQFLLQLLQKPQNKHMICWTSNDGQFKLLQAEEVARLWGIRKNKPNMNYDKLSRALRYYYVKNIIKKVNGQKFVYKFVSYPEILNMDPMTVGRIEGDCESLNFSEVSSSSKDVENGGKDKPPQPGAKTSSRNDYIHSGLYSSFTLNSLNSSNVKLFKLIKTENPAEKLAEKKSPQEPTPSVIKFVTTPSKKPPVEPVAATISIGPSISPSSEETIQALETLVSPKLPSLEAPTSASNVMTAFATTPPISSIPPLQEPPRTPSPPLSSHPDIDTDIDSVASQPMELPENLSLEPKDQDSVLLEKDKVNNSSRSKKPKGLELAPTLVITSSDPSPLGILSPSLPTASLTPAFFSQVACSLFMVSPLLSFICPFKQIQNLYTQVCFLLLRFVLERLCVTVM", "how_it_was_run": "(§1)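 Human transcription factors fused to GST were expressed in yeast, captured on glutathione beads, given DNA barcodes and pooled with a GST-only negative control. Pools were incubated with 200 nmole of a 16-mer random double-stranded DNA library in Tris/NaCl/DTT/glycerol buffer at room temperature for 30 min. They were then washed, crosslinked with 0.1% formaldehyde, proximity-ligated (BsaI/T4 ligase, 1 h, 37 °C), PCR-amplified and sequenced on an Illumina NextSeq500. Binding signal is each 6-mer's read frequency for a factor divided by its frequency for the GST control.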"}, "[2]": {"target": "T2, ETV2 (Homo sapiens, UniProt O00321 1-342)", "T2 sequence": "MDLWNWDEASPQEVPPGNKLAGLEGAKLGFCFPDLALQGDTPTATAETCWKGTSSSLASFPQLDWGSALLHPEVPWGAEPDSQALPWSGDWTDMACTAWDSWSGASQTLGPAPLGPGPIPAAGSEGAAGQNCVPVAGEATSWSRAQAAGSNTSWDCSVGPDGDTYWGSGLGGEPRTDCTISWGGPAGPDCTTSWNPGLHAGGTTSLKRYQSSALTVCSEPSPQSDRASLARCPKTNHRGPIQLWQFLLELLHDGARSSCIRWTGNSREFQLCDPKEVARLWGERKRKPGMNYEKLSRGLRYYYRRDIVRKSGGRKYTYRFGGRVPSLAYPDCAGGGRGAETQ", "how_it_was_run": "as §1"}, "[3]": {"target": "T3, ELF3 (Homo sapiens, UniProt P78545 1-371)", "T3 sequence": "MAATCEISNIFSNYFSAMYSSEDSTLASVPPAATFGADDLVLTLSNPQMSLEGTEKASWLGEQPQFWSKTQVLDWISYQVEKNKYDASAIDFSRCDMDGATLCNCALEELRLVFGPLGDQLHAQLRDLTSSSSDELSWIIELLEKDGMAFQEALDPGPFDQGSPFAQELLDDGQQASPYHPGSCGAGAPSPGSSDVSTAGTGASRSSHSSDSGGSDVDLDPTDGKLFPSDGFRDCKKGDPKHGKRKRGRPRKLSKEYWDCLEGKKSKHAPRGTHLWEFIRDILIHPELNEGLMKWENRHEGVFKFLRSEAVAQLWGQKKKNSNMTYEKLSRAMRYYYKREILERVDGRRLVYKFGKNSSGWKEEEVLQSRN", "how_it_was_run": "as §1"}, "[4]": {"target": "ETV1 (Homo sapiens, UniProt P50549 1-477)", "sequence (P50549 whole entry)": "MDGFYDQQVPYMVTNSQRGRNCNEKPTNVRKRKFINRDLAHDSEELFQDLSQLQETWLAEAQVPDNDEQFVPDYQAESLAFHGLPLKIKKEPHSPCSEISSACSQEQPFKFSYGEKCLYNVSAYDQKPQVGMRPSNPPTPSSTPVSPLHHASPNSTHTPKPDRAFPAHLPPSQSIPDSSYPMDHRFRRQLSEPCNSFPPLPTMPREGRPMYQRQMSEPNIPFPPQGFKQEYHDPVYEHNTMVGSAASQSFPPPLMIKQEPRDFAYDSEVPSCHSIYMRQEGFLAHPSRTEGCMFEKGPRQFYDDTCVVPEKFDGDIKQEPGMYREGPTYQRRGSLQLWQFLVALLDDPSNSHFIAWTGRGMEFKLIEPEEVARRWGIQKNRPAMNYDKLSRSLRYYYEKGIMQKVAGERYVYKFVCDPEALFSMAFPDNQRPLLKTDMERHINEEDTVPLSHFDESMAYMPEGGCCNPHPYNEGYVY", "how_it_was_run": "as §1"}, "[5]": {"target": "T4, ERF (Homo sapiens, UniProt P50548 1-548)", "T4 sequence": "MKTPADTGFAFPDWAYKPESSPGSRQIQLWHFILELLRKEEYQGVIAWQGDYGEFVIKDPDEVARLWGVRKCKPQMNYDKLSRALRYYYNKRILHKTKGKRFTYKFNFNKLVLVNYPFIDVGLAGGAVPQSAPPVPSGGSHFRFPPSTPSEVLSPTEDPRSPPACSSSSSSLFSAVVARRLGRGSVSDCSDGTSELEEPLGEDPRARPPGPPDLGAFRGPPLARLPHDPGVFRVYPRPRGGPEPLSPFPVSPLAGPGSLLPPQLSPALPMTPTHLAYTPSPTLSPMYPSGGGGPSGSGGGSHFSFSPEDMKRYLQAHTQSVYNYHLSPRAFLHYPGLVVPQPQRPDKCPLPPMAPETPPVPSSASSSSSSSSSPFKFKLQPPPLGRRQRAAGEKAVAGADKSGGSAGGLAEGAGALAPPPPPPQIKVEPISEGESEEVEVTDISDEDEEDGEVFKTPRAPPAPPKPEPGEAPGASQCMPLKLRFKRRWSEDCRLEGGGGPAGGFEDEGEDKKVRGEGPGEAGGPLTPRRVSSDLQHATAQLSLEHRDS", "how_it_was_run": "as §1"}, "[6]": {"target": "T5, ETV3L (Homo sapiens, UniProt Q6ZN32 1-361)", "T5 sequence": "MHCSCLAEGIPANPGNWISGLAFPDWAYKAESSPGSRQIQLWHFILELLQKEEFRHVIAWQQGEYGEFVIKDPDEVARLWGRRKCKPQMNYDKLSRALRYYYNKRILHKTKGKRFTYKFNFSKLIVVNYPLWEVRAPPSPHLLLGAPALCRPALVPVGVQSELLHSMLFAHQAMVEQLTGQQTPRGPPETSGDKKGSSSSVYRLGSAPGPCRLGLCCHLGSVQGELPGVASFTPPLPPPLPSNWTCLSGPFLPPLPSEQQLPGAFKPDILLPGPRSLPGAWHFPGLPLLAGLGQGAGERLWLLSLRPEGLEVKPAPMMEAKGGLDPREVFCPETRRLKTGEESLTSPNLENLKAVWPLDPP", "how_it_was_run": "as §1"}, "[7]": {"target": "T6, ETS2 (Homo sapiens, UniProt P15036 1-469)", "T6 sequence": "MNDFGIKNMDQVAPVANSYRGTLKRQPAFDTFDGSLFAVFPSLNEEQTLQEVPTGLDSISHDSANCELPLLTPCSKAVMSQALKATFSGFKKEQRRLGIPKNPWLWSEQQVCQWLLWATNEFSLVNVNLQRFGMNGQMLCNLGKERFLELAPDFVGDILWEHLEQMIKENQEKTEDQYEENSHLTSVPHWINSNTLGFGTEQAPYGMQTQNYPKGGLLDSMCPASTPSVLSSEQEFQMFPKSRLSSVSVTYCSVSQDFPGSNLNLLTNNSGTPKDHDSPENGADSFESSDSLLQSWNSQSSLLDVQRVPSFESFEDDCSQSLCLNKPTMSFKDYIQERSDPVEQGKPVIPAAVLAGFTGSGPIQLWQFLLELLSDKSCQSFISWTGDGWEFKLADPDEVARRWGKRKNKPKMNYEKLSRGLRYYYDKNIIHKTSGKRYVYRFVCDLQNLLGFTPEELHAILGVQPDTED", "how_it_was_run": "as §1"}, "[8]": {"target": "T7, ETV7 (Homo sapiens, UniProt Q9Y603 1-341)", "T7 sequence": "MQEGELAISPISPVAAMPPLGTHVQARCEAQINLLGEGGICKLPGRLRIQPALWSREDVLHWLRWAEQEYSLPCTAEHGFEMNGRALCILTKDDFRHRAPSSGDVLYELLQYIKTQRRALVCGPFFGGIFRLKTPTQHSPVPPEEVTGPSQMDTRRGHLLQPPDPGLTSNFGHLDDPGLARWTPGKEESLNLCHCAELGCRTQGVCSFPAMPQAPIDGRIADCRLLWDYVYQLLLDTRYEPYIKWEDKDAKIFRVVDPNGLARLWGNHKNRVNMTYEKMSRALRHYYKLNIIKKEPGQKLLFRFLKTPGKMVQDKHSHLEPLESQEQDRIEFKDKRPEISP", "how_it_was_run": "as §1"}, "[9]": {"target": "T8, ETV3 (Homo sapiens, UniProt P41162-2 1-143)", "T8 sequence": "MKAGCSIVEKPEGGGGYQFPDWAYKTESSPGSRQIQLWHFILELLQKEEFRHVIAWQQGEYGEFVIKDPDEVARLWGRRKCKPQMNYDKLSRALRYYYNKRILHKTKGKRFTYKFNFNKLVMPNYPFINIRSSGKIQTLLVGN", "how_it_was_run": "as §1"}, "[10]": {"target": "ETV6 (Homo sapiens, UniProt P41212 1-452)", "sequence (P41212 whole entry)": "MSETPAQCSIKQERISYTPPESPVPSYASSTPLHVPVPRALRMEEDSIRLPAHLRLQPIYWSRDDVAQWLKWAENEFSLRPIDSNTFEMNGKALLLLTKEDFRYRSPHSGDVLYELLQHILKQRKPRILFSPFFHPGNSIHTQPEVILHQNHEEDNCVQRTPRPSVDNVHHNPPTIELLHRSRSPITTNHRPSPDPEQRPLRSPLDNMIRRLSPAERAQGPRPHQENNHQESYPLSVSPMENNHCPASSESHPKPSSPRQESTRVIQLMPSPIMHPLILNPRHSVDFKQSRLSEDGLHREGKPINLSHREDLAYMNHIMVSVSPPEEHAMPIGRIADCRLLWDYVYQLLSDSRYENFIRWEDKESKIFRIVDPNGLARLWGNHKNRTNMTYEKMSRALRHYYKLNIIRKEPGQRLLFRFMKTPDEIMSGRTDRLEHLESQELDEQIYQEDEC", "how_it_was_run": "as §1"}}, "data": [{"sequence": "CGTTTA", "values": [{"measurement": "binding signal", "setting": "[1]", "result": "1.15 fold enrichment (6-mer frequency, TF over GST control)"}, {"measurement": "binding signal", "setting": "[2]", "result": "1.03 fold enrichment (6-mer frequency, TF over GST control)"}, {"measurement": "binding signal", "setting": "[3]", "result": "1.09 fold enrichment (6-mer frequency, TF over GST control)"}, {"measurement": "binding signal", "setting": "[4]", "result": "1.12 fold enrichment (6-mer frequency, TF over GST control)"}, {"measurement": "binding signal", "setting": "[5]", "result": "1.05 fold enrichment (6-mer frequency, TF over GST control)"}, {"measurement": "binding signal", "setting": "[6]", "result": "1.1 fold enrichment (6-mer frequency, TF over GST control)"}, {"measurement": "binding signal", "setting": "[7]", "result": "1.16 fold enrichment (6-mer frequency, TF over GST control)"}, {"measurement": "binding signal", "setting": "[8]", "result": "1.12 fold enrichment (6-mer frequency, TF over GST control)"}, {"measurement": "binding signal", "setting": "[9]", "result": "1.05 fold enrichment (6-mer frequency, TF over GST control)"}, {"measurement": "binding signal", "setting": "[10]", "result": "1.14 fold enrichment (6-mer frequency, TF over GST control)"}]}]}
